From PubChem BioAssay (NCI)
Compounds without any hit were thinned out: in the full panel of roughly 79,000, 15% have a hit. A number with no mark means an inactive call. Activity calls are given as the source filed them. Cut-off read from the data, not from the text of the source: active = growth inhibition above about 70%; inactive = the rest.

What was measured:
[1] = NCI Yeast Anticancer Drug Screen. Data for the rad50 strain (AID 155);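 note: 0% = growth of vehicle-only cultures of the same strain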; settings: S. cerevisiae rad50 strain growth inhibition, active compounds read high
Summary of the method: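 Cells are treated with compound, grown, and their growth is then scored against vehicle-only cultures of the same repair-deficient yeast strain.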

[2] = NCI Yeast Anticancer Drug Screen. Data for the mec2-1 strain (AID 157); settings: S. cerevisiae mec2-1 strain, active compounds read high
Summary of the method: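 Using mec2-1 yeast: add compound, measure growth, express inhibition versus vehicle-treated cultures.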

[3] = NCI Yeast Anticancer Drug Screen. Data for the sgs1 mgt1 strain (AID 161);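 note: 0% = growth of cultures given vehicle only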; settings: S. cerevisiae sgs1 mgt1 strain, active compounds read high
Summary of the method: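 This yeast growth screen uses a strain with defined DNA-repair lesions; compound-treated growth is compared with vehicle-treated growth.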

[4] = NCI Yeast Anticancer Drug Screen. Data for the cln2 rad14 strain (AID 165);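 note: 0% = growth equal to vehicle treated cultures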; settings: S. cerevisiae cln2 rad14 strain, active compounds read high
Summary of the method: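 Yeast strain cln2 rad14, bearing defects in cell cycle control and DNA repair, serves as the test system; values reflect growth inhibition compared with vehicle.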

[5] = NCI Yeast Anticancer Drug Screen. Data for the bub3 strain (AID 167); settings: S. cerevisiae bub3 mutant strain, active compounds read high
Summary of the method: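 Part of a panel of yeast mutants defective in DNA damage repair or cell cycle regulation. Each strain is grown with compound, and inhibition is calculated relative to solvent-treated cultures.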

[6] = NCI Yeast Anticancer Drug Screen. Data for the mlh1 rad18 strain (AID 175); settings: S. cerevisiae mlh1 rad18 strain growth inhibition, active compounds read high
Summary of the method: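 Steps: expose repair-defective yeast to compound; measure growth; express inhibition against vehicle-treated controls.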

[7] = at 5.0 µM (retest, dose inferred, filed as 0.5)
[8] = at 50.0 µM (retest, dose inferred, filed as 5.0)

## CN(C)c1nc(Cl)nc2c1ncn2C1OCC(O)C(O)C1O (stereo not given)
[1]; [7]
  growth inhibition: -4%
[1]; [8]
  growth inhibition: 3%
[1]; at 50.0 µM
  growth inhibition: 10.7%
[2]; [7]
  growth inhibition: -8%
[2]; [8]
  growth inhibition: 4%
[2]; at 50.0 µM
  growth inhibition: 22%
[3]; [7]
  growth inhibition: 9%
[3]; [8]
  growth inhibition: 7%
[3]; at 50.0 µM
  growth inhibition: 5.05%
[4]; [7]
  growth inhibition: 1%
[4]; [8]
  growth inhibition: -6%
[4]; at 50.0 µM
  growth inhibition: 1.25%
[5]; [7]
  growth inhibition: -1%
[5]; [8]
  growth inhibition: -7%
[5]; at 50.0 µM
  growth inhibition: -5.1%
[6]; [7]
  growth inhibition: 11%
[6]; [8]
  growth inhibition: 11%
[6]; at 50.0 µM
  growth inhibition: 42.5%

## COc1ccc2nc3cc(Cl)ccc3c(Nc3ccc(O)c(CN4CCN(C)CC4)c3)c2c1
[1]; [7]
  growth inhibition: 25%
[1]; [8]
  growth inhibition: 43%
[1]; at 50.0 µM
  growth inhibition: 66.9%
[2]; [7]
  growth inhibition: 7%
[2]; [8]
  growth inhibition: -11%
[2]; at 50.0 µM
  growth inhibition: -26.7%
[3]; [7]
  growth inhibition: 8%
[3]; [8]
  growth inhibition: 6%
[3]; at 50.0 µM
  growth inhibition: 32%
[4]; [7]
  growth inhibition: 21%
[4]; [8]
  growth inhibition: 2%
[4]; at 50.0 µM
  growth inhibition: 27.6%
[5]; [7]
  growth inhibition: 8%
[5]; [8]
  growth inhibition: 6%
[5]; at 50.0 µM
  growth inhibition: -33.8%
[6]; [7]
  growth inhibition: 13%
[6]; [8]
  growth inhibition: 1%
[6]; at 50.0 µM
  growth inhibition: -2.9%

## Cc1ccc(N=C(N)Nc2ccc(C)cn2)nc1
[1]; [7]
  growth inhibition: 6%
[1]; [8]
  growth inhibition: 78% (active)
[1]; at 50.0 µM
  growth inhibition: 84.5% (active)
[2]; [7]
  growth inhibition: 2%
[2]; [8]
  growth inhibition: 68%
[2]; at 50.0 µM
  growth inhibition: 77.9% (active)
[3]; [7]
  growth inhibition: 4%
[3]; [8]
  growth inhibition: 69%
[3]; at 50.0 µM
  growth inhibition: 44.6%
[4]; [7]
  growth inhibition: 19%
[4]; [8]
  growth inhibition: 74% (active)
[4]; at 50.0 µM
  growth inhibition: 40%
[5]; [7]
  growth inhibition: -5%
[5]; [8]
  growth inhibition: 70% (active)
[5]; at 50.0 µM
  growth inhibition: 79.3% (active)
[6]; [7]
  growth inhibition: 5%
[6]; [8]
  growth inhibition: 72% (active)
[6]; at 50.0 µM
  growth inhibition: 41.5%

## CCN(CC)c1ccc(N=C2C=C(C(=O)Nc3cccc(Cl)c3)C(=O)c3ccccc32)c(C)c1
[1]; [7]
  growth inhibition: -1%
[1]; [8]
  growth inhibition: -12%
[1]; at 50.0 µM
  growth inhibition: -17.9%
[2]; [7]
  growth inhibition: 8%
[2]; [8]
  growth inhibition: 32%
[2]; at 50.0 µM
  growth inhibition: -7%
[3]; [7]
  growth inhibition: -30%
[3]; [8]
  growth inhibition: -23%
[3]; at 50.0 µM
  growth inhibition: -9.25%
[4]; [7]
  growth inhibition: -4%
[4]; [8]
  growth inhibition: -7%
[4]; at 50.0 µM
  growth inhibition: 38.4%
[5]; [7]
  growth inhibition: 0%
[5]; [8]
  growth inhibition: -12%
[5]; at 50.0 µM
  growth inhibition: -4.35%
[6]; [7]
  growth inhibition: -34%
[6]; [8]
  growth inhibition: -43%
[6]; at 50.0 µM
  growth inhibition: -27.2%

## O=S(=O)(Nc1ccc(NS(=O)(=O)c2ccccc2)c(N2N=N2)c1)c1ccccc1
[1]; [7]
  growth inhibition: 1%
[1]; [8]
  growth inhibition: 69%
[1]; at 50.0 µM
  growth inhibition: 86.3% (active)
[2]; [7]
  growth inhibition: 2%
[2]; [8]
  growth inhibition: 80% (active)
[2]; at 50.0 µM
  growth inhibition: 66.2%
[3]; [7]
  growth inhibition: 4%
[3]; [8]
  growth inhibition: 76% (active)
[3]; at 50.0 µM
  growth inhibition: 88.9% (active)
[4]; [7]
  growth inhibition: 0%
[4]; [8]
  growth inhibition: 55%
[4]; at 50.0 µM
  growth inhibition: 79.1% (active)
[5]; [7]
  growth inhibition: -2%
[5]; [8]
  growth inhibition: 62%
[5]; at 50.0 µM
  growth inhibition: 75.4% (active)
[6]; [7]
  growth inhibition: -2%
[6]; [8]
  growth inhibition: 79% (active)
[6]; at 50.0 µM
  growth inhibition: 76.6% (active)
